10 molecules from PubChem BioAssay (EPA / NIEHS) can be followed below.

The target in assay [1] is Androgen receptor (Homo sapiens) (UniProt P10275). Put plainly: ATG_AR_TRANS: Attagene TRANS-FACTORIAL HepG2 Assay for human Androgen Receptor (AR) (AID 2282973). To be noted: HepG2 Attagene TRANS-FACTORIAL AR reporter transcription. The gist of the method: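 Transfected HepG2, 24 h treatment, chimeric NR-Gal4 driving GAL4-UAS reporters. mRNA induction by RT-PCR/capillary electrophoresis fluorescence; DMSO as negative control and baseline.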
Chain of Androgen receptor (Homo sapiens) (P10275 whole entry, looked up, the tested form may be a part): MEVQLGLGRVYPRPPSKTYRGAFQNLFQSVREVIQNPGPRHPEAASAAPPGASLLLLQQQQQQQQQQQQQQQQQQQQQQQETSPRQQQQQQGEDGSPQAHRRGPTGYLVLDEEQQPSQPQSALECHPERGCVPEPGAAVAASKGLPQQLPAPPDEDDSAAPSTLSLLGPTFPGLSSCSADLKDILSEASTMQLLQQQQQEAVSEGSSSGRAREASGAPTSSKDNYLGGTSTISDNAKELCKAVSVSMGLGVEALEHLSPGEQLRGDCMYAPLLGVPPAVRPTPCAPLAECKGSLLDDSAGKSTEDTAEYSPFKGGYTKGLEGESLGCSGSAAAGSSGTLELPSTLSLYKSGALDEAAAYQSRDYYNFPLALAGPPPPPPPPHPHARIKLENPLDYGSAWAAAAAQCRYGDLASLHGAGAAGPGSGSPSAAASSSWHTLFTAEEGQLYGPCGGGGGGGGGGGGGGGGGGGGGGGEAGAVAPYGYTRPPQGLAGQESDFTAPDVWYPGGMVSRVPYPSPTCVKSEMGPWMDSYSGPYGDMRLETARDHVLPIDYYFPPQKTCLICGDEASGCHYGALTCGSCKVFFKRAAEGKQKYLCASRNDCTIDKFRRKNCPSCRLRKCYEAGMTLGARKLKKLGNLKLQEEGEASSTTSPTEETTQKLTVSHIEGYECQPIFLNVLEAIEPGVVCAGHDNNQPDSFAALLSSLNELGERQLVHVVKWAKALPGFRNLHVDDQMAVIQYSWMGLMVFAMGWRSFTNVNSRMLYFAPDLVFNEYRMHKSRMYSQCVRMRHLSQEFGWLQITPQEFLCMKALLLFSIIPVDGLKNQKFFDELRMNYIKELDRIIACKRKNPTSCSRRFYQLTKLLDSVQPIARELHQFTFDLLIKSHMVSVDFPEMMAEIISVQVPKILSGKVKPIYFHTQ

Assay [2] has as its target human CYP4F12, CYP4F12 (gene 66002) (UniProt Q9HCS2). Put plainly: NVS_ADME_hCYP4F12: NovaScreen (NVS) CYP450-related Enzyme Activity (ADME) Assay for human CYP4F12 (AID 2283111). The gist of the method:
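Cell-free fluorescence assay of recombinant human CYP4F12 activity on a specific substrate, read 0.5 h after dosing. Primary screen in duplicate at 10 uM, then concentration series for actives; loss of signal fitted against acetonitrile negative control.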

The target in assay [3] is Bile acid receptor (Homo sapiens) (UniProt Q96RI1). The assay can be described thus: NVS_NR_hFXR_Agonist: NovaScreen (NVS) Nuclear Receptor Binding Assay for human Farnesoid X Receptor Agonism (FXR) (AID 2283347). The gist of the method:
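Cell-free TR-FRET binding assay with extracted human FXR protein, agonist format, read 1 h after dosing. Primary screen at 25 uM single concentration in duplicate, actives retested in concentration series; gain of signal versus DMSO.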

The target of assay [4] is human Acetylcholinesterase (AChE), ACHE (gene 43) (UniProt P22303). The assay can be described thus: NVS_ENZ_hAChE: NovaScreen (NVS) Enzymatic Assay for human Acetylcholinesterase (AChE) (AID 2283129). The gist of the method:
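Cell-free colorimetric enzyme-activity assay; compounds read 0.33 hour after dosing, loss of signal vs DMSO baseline. Primary screen in duplicate at 25 uM single concentration, with active compounds retested in concentration series.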

Assay [5] concerns the target human Fibroblast Growth Factor Receptor 1 (FGFR1), FGFR1 (gene 2260) (UniProt P11362). The assay can be described thus: NVS_ENZ_hFGFR1: NovaScreen (NVS) Enzymatic Assay for human Fibroblast Growth Factor Receptor 1 (FGFR1) (AID 2283159).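 For AC50: hits lower the signal so potencies describe inhibitors of the kinase.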 A digest of the protocol: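 Cell-free recombinant kinase with fluorescent substrate, product separated by electrophoretic mobility shift; read 1 hour after dosing, loss of signal relative to DMSO. Initial screen in duplicate at 25 uM, actives followed in concentration series.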

In assay [6] the target is human Protein Tyrosine Phosphatase Receptor Type C (PTPRC), PTPRC (gene 5788) (UniProt P08575). Put plainly: NVS_ENZ_hPTPRC: NovaScreen (NVS) Enzymatic Assay for human Protein Tyrosine Phosphatase Receptor Type C (PTPRC) (AID 2283212). A digest of the protocol:
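Yeast-extracted human PTPRC used in a cell-free colorimetric enzyme activity read-out, 1 h after dosing. Primary screen in duplicate at 25 uM; actives rerun in concentration-response up to 50 uM, DMSO as baseline.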

Assay [7] has as its target human Raf-1 Proto-Oncogene, serine/threonine Kinase (RAF1), RAF1 (gene 5894) (UniProt P04049). The assay can be described thus: NVS_ENZ_hRAF1: NovaScreen (NVS) Enzymatic Assay for human Raf-1 Proto-Oncogene, serine/threonine Kinase (RAF1) (AID 2283216). A digest of the protocol:
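Cell-free recombinant kinase with specific fluorescent substrate, product separated by electrophoretic mobility shift; read 1 h after dosing. Primary screen at 25 uM in duplicate; hits then run in concentration-response up to 50 uM, fitted as loss of signal versus DMSO.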

In assay [8] the target is human Androgen Receptor (AR), AR (gene 367) (UniProt P10275). The assay can be described thus: ATG_hAR_XSP1: Attagene TRANS-FACTORIAL Multi-Species (XSP1) HepG2 Assay for human Androgen Receptor (AR) (AID 2283785). The protocol: ATG_XSP1_multi-species_TRANS is a cell-based, multiplexed assay created by modifying the existing Attagene TRANS-FACTORIAL system to include a panel of nuclear receptors from some or all the following species: human (Homo sapiens), mouse (Mus musculus), frog (Xenopus laevis), zebrafish (Danio rerio), chicken (Gallus gallus), and turtle (Chrysemys picta). The ECOTOX-FACTORIAL format uses HepG2, a human liver cell line, with measurements taken at 24 hours after chemical dosing in a 24-well plate. Xsp1 included 3 nM 6-alpha-fluorotestosterone to partially stimulate the androgen receptor.ATG_hAR_XSP1 is one of 29 assay components measured or calculated from the ATG_XSP1_multi-species_TRANS assay. It is designed to make measurements of mRNA induction, a form of inducible reporter, as detected with fluorescence intensity signals by Reverse transcription polymerase chain reaction (RT-PCR) and Capillary electrophoresis technology.The assay endpoint ATG_hAR_XSP1 was analyzed in the positive analysis fitting direction relative to DMSO as the negative control and baseline of activity. […] Furthermore, this assay endpoint can be referred to as a primary readout, because this assay has produced multiple assay endpoints where this one serves a reporter gene function. […]

Assay [9] has as its target human Caspase 2 (CASP2), CASP2 (gene 835) (UniProt P42575). The assay can be described thus: NVS_ENZ_hCASP2: NovaScreen (NVS) Enzymatic Assay for human Caspase 2 (CASP2) (AID 2283135). The gist of the method: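 E. coli-expressed enzyme in a cell-free protease assay, fluorescence read 1 h after dosing. Compounds at 25 uM in duplicate, with concentration-response up to 50 uM for hits; loss of signal against DMSO baseline.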

For assay [10], the target named is rat CYP1A2, Cyp1a2 (gene 24297) (UniProt P04799). The assay can be described thus: NVS_ADME_rCYP1A2: NovaScreen (NVS) CYP450-related Enzyme Activity (ADME) Assay for rat CYP1A2 (AID 2283115). The gist of the method: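 Cell-free recombinant rat enzyme with fluorogenic substrate, read by fluorescence intensity 1 hour after dosing. Loss of signal versus acetonitrile negative control; primary screen at 10 uM in duplicate, actives followed in concentration series.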
Chain of rat CYP1A2, Cyp1a2 (gene 24297) (P04799 whole entry, looked up): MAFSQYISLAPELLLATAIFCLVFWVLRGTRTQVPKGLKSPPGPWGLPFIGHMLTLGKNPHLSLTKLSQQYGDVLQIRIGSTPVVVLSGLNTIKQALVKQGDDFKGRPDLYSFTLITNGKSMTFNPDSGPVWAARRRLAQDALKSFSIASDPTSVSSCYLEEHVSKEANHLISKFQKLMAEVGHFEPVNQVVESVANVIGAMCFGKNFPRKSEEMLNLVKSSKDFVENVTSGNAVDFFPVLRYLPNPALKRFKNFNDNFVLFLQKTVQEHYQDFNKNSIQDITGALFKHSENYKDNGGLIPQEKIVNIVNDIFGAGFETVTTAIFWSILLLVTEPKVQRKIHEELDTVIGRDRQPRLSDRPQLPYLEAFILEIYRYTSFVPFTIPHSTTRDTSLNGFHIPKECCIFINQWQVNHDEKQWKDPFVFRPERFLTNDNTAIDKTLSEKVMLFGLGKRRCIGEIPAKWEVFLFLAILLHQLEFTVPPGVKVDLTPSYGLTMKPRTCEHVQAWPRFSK

Assay [11] addresses Cytochrome P450 2C18 (Homo sapiens) (UniProt P33260). Put plainly: NVS_ADME_hCYP2C18: NovaScreen (NVS) CYP450-related Enzyme Activity (ADME) Assay for human CYP2C18 (AID 2283103; active = hit-call score of the fitted dose curve at least 0.9, where 1 is the maximum; inactive = score below 0.9). The gist of the method:
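Cell-free recombinant human CYP2C18 with fluorogenic substrate; fluorescence intensity read 0.5 h after dosing. Single-point screen at 10 uM in duplicate, then concentration-response up to 20 uM; loss of signal fitted against acetonitrile baseline.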

Assay [12] has as its target rat CYP2D1, Cyp2d1 (gene 266684) (UniProt P10633). The assay can be described thus: NVS_ADME_rCYP2D1: NovaScreen (NVS) CYP450-related Enzyme Activity (ADME) Assay for rat CYP2D1 (AID 2283122). A digest of the protocol: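 Cell-free fluorescence enzyme-activity assay on extracted rat CYP2D1 protein, read 0.75 h after dosing. Primary screen in duplicate at 10 uM; qualifying chemicals then run in concentration-response to 20 uM max, loss-of-signal versus acetonitrile baseline.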

In assay [13] the target is rat Acetylcholinesterase (AChE), Ache (gene 83817) (UniProt P37136). Put plainly: NVS_ENZ_rAChE: NovaScreen (NVS) Enzymatic Assay for rat Acetylcholinesterase (AChE) (AID 2283233). A digest of the protocol: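 Rat brain membrane acetylcholinesterase activity measured colorimetrically 0.33 h after compound addition, loss of signal relative to DMSO. Primary screen in duplicate at 25 uM; actives re-run as concentration-response with 50 uM top concentration.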

Results filed as inconclusive are left out. Active and inactive are the calls of the source. Rule for the calls, unless noted: active = hit-call score of the fitted dose curve at least 0.9, where 1 is the maximum; inconclusive = response in the unintended direction; inactive = score below 0.9.

Chain of human Acetylcholinesterase (AChE), ACHE (gene 43) (P22303 whole entry, looked up): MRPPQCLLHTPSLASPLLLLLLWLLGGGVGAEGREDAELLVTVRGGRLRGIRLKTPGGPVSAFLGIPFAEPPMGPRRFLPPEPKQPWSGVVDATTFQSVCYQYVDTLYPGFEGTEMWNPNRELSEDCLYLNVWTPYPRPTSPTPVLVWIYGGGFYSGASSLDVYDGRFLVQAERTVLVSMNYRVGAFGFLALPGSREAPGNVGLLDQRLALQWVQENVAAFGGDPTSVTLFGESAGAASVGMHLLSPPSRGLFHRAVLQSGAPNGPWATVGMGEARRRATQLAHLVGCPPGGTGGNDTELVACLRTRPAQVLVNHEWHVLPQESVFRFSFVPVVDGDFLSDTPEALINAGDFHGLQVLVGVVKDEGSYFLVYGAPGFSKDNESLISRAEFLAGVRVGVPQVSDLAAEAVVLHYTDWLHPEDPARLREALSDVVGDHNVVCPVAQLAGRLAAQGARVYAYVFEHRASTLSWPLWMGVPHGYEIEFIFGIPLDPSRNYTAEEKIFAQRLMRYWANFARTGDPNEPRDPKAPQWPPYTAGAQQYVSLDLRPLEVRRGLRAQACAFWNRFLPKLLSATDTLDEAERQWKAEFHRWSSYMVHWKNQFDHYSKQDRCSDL
Chain of Bile acid receptor (Homo sapiens) (Q96RI1 whole entry, looked up): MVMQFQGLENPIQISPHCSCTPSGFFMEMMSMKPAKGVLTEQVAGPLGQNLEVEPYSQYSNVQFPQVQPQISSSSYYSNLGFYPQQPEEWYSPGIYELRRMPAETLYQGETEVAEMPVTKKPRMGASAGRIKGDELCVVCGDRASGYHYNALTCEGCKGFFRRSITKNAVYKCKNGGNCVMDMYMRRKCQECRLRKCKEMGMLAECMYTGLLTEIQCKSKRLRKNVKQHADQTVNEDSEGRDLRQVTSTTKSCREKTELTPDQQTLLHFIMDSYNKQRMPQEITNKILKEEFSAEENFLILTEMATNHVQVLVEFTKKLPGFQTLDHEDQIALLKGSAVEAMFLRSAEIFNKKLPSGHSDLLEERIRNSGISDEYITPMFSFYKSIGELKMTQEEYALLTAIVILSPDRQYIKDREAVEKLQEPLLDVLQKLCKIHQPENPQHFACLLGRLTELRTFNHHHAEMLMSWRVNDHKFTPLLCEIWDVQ
Chain of human CYP4F12, CYP4F12 (gene 66002) (Q9HCS2 whole entry, looked up): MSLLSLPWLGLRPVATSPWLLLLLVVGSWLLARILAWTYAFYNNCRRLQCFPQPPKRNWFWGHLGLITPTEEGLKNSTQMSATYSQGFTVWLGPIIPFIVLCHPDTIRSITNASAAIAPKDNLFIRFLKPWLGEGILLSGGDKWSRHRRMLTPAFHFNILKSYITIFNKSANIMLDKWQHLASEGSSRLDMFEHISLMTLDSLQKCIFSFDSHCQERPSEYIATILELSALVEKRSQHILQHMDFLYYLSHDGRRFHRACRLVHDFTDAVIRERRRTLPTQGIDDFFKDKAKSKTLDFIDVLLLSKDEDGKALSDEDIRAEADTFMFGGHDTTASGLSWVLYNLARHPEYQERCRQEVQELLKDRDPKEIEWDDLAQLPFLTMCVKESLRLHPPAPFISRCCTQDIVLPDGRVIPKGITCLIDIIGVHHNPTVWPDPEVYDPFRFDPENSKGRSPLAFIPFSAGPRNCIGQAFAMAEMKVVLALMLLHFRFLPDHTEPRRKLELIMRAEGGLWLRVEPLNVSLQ
Chain of human Fibroblast Growth Factor Receptor 1 (FGFR1), FGFR1 (gene 2260) (P11362 whole entry, looked up): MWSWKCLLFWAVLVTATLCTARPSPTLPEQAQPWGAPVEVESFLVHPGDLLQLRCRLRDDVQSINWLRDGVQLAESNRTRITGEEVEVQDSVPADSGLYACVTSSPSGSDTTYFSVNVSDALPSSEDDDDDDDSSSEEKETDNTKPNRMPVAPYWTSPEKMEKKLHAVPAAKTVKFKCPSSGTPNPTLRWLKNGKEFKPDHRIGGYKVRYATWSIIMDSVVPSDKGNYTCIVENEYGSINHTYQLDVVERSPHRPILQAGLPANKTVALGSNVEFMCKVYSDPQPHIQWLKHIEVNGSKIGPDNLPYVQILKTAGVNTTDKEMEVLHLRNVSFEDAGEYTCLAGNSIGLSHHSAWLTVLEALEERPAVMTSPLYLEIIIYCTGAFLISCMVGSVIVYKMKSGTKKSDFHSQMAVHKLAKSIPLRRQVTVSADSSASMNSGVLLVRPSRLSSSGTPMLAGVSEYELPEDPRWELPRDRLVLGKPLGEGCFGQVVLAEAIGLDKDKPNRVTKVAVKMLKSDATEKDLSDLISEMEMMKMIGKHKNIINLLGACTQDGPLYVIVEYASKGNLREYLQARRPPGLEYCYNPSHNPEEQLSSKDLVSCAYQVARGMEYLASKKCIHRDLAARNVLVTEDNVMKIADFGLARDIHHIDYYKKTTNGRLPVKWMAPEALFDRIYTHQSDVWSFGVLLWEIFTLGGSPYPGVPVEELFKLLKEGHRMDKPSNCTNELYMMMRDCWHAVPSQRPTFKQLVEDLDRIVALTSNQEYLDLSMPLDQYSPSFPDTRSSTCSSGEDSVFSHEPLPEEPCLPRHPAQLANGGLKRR
Chain of human Raf-1 Proto-Oncogene, serine/threonine Kinase (RAF1), RAF1 (gene 5894) (P04049 whole entry, looked up): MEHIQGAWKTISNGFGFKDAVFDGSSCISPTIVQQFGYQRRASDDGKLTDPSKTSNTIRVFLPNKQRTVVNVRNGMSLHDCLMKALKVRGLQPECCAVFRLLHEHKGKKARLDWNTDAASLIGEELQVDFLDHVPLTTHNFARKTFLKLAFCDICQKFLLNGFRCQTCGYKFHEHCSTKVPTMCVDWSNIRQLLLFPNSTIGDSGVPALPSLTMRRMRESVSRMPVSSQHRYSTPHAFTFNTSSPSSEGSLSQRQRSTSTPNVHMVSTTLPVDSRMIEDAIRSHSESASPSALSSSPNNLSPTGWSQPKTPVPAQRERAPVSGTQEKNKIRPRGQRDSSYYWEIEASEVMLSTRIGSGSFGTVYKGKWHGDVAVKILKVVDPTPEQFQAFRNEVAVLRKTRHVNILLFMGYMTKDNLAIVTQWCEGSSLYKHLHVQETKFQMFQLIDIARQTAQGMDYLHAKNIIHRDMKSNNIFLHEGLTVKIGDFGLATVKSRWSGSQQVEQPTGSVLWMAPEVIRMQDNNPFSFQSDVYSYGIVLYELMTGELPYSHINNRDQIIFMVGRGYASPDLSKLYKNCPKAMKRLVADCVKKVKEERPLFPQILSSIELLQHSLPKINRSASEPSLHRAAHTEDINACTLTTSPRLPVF
Chain of human Caspase 2 (CASP2), CASP2 (gene 835) (P42575 whole entry, looked up): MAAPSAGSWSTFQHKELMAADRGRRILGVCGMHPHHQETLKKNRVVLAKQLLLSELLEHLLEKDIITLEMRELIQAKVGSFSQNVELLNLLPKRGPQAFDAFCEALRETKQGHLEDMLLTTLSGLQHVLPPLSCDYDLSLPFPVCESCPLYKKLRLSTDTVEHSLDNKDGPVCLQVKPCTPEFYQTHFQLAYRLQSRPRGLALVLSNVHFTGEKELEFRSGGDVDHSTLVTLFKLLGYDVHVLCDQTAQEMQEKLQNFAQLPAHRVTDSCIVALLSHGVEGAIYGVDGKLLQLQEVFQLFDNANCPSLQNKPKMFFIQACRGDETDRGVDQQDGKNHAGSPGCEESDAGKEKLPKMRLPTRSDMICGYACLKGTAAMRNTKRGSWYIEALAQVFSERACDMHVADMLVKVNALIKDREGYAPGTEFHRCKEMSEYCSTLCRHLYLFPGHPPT

`COc1ccccc1OCC(O)CO` (stereo not given): the molecule was called inactive in assay [1].

In the case of `CC1(C)C(=O)N(Br)C(=O)N1Br`, the molecule was called inactive in [1] and in assay [3]. Besides, in assay [2], the AC50 is 2.18 µM (active).

`CCCCCCCCCCCCCCCCOS(=O)(=O)O`: in assay [1], the outcome was inactive. The results for the concentration at half-maximal activity (AC50) in assay [4], in assay [5] and in assay [6] were 16.8 µM (active), 1.41 µM (active) and 6.6 µM (active), respectively.

Turning to `CC[C@H](c1ccc(O)cc1)[C@@H](CC)c1ccc(O)cc1`, the outcome in assay [1] and in assay [8] was inactive. Further, the half-maximal activity concentration (AC50) is 4.88 µM (active) in assay [4] and 38.5 µM (active) in assay [7].

For `CSc1ccc(Oc2ccc(S(N)(=O)=O)cc2CN(C)C)cc1C`, the molecule was classed as inactive in assay [1], in assay [4], in assay [9] and in assay [5]. For the same molecule, the half-maximal activity concentration (AC50) in [2] was 8.72 µM (active).

Take `COc1ccc(C(=O)/C(Br)=C\C(=O)O)cc1`: the outcome in assay [1] and in assay [10] was inactive.

Take `c1cc[nH]c1`: the result in assay [1] and in assay [10] was inactive.

Take `Cc1nn(C)c(Oc2ccccc2)c1C=NOCc1ccc(C(=O)OC(C)(C)C)cc1`: the outcome in assay [1], in assay [11], in [12] and in assay [3] was inactive.

Consider `CN(C)C(=O)C1(N2CCCCC2)CCN(CC[C@@]2(c3ccc(Cl)c(Cl)c3)CN(C(=O)c3ccccc3)CCO2)CC1`, for which the call in assay [1] was inactive. The AC50 in assay [4] was 4.93 µM (active); in [13] it was 9.53 µM (active).

With `CCCN(C1CCN(C(=O)C2CCNCC2)CC1)[C@@H]1CCc2ccc(OC)cc2C1`, in [1], the outcome was inactive. Also, the AC50 in assay [4] was 35.2 µM (active).

As a reminder, the AC50 is the concentration at which the activity in the assay is half-maximal.
